Reference: PubChem BioAssay (NCI)
Compounds without any hit were thinned out: in the full panel of roughly 83,000, 20% have a hit.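 Percent growth is the endpoint: 0 to 100 indicates growth inhibition (40 means 60% inhibition), 0 means no net growth, and negative values indicate cell death.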 The source made the active and inactive calls. How the source made its calls: active means growth percent below 10; inactive means the rest.

Legend:
Experiment in all cases: NCI-60 one-dose screen, 48 h (100 = growth as untreated, 0 = no growth, -100 = all killed)
Settings in all cases: 10 µM unless noted
NCI/ADR-RES ovarian = tested on: NCI/ADR-RES ovarian
T-47D breast = tested on: T-47D breast
BT-549 breast = tested on: BT-549 breast
MDA-MB-435 melanoma = tested on: MDA-MB-435 melanoma
SW-620 colon = tested on: SW-620 colon
MCF7 breast = tested on: MCF7 breast
HCT-116 colon = tested on: HCT-116 colon
HCC-2998 colon = tested on: HCC-2998 colon
KM12 colon = tested on: KM12 colon

Measured: growth

O=C(O)c1ccc([S-])cc1.[Au+].c1ccc(CN2[CH-]N(Cc3ccccc3)C(c3ccccc3)=C2c2ccccc2)cc1
active: NCI/ADR-RES ovarian 3.13% | T-47D breast -66.5% | BT-549 breast -21.2% | MDA-MB-435 melanoma -9.04% | SW-620 colon -50.2% | MCF7 breast -86.1% | HCT-116 colon -84.7% | HCC-2998 colon -72.7%

O=C(CC1(O)C(=O)N(Cc2ccccc2)c2ccc(Br)cc21)c1ccc(C(=O)NCC2CCC3(CC2)OOC2(CCCCC2)OO3)cc1 (stereo unspecified)
active: NCI/ADR-RES ovarian -44.8% | T-47D breast -29.2% | MDA-MB-435 melanoma 4.94% | SW-620 colon -16.5%
inactive: BT-549 breast 33.9% | MCF7 breast 31.5% | HCT-116 colon 35.5% | HCC-2998 colon 102%

CN1C(=O)C(=Cc2cn(Cc3ccccc3)c3ccccc23)C(=O)N(C)C1=O
inactive: NCI/ADR-RES ovarian 89% | T-47D breast 42.8% | BT-549 breast 88.9% | MDA-MB-435 melanoma 102% | SW-620 colon 79.7% | MCF7 breast 64% | HCT-116 colon 71% | HCC-2998 colon 81.8%

CCC1CN1CCCCN1CC1CC (stereo unspecified)
inactive: NCI/ADR-RES ovarian 103% | T-47D breast 92.1% | BT-549 breast 103% | MDA-MB-435 melanoma 93.7% | SW-620 colon 105% | MCF7 breast 99.8% | HCT-116 colon 98.7% | HCC-2998 colon 100%

O=C(CC1(O)C(=O)Nc2ccc(Cl)cc21)c1ccc(C(=O)NCC2CCC3(CC2)OOC2(CCCCC2)OO3)cc1 (stereo unspecified)
active: T-47D breast -24.7% | MDA-MB-435 melanoma 8.39% | SW-620 colon -49%
inactive: NCI/ADR-RES ovarian 58.3% | BT-549 breast 48.8% | MCF7 breast 37.4% | HCT-116 colon 41.6% | HCC-2998 colon 83.6%

CNCc1cccnc1
inactive: NCI/ADR-RES ovarian 104% | T-47D breast 98.4% | BT-549 breast 124% | MDA-MB-435 melanoma 95.9% | SW-620 colon 107% | MCF7 breast 105% | HCT-116 colon 107% | HCC-2998 colon 96.6%

COC(=O)C1OC(Oc2ccc(N(CCCl)CCCl)cc2)C(OC(C)=O)C(OC(C)=O)C1OC(C)=O (stereo unspecified)
inactive: NCI/ADR-RES ovarian 92.9% | T-47D breast 77.4% | BT-549 breast 95.3% | MDA-MB-435 melanoma 93.2% | SW-620 colon 75.4% | MCF7 breast 57.8% | HCT-116 colon 88.6% | HCC-2998 colon 96%

CC(=O)O[C@H]1CC[C@H]2[C@@H]3CC=C4c5nc(-c6ccccc6)sc5CC[C@]4(C)[C@H]3CC[C@]12C
inactive: NCI/ADR-RES ovarian 71.1% | T-47D breast 52.4% | BT-549 breast 64.8% | MDA-MB-435 melanoma 59.2% | SW-620 colon 55% | MCF7 breast 67.7% | HCT-116 colon 51.2% | HCC-2998 colon 54%

COc1cc(/C=C\c2cc(OC)c(OC)c(OC)c2)cc(N/C=C\C(=O)c2cc(OC)c(OC)c(OC)c2)c1OC
inactive: NCI/ADR-RES ovarian 19.5% | BT-549 breast 43.9% | SW-620 colon 28.2% | MCF7 breast 15.1% | HCT-116 colon 17.8% | HCC-2998 colon 53.6% | KM12 colon 21.8%
active: T-47D breast -3% | MDA-MB-435 melanoma -37.3%

O=P(Oc1ccc(Cl)cc1)(N1CC1)N1CC1
inactive: NCI/ADR-RES ovarian 101% | T-47D breast 106% | BT-549 breast 92.8% | MDA-MB-435 melanoma 109% | SW-620 colon 89.3% | MCF7 breast 67.4% | HCT-116 colon 84% | HCC-2998 colon 88.5% | KM12 colon 110%

CCOC(=O)CCN(C)C1=Nc2ccc(Cl)cc2C(c2ccccc2)=[N+]([O-])C1
inactive: NCI/ADR-RES ovarian 104% | T-47D breast 101% | BT-549 breast 88.9% | MDA-MB-435 melanoma 115% | SW-620 colon 104% | MCF7 breast 97.1% | HCT-116 colon 112% | HCC-2998 colon 102%

C=CC12CCN(CC1)C(C(O)c1ccnc3ccc(OC)cc13)C2 (stereo unspecified)
inactive: NCI/ADR-RES ovarian 91.8% | T-47D breast 82.5% | BT-549 breast 103% | MDA-MB-435 melanoma 56.5% | SW-620 colon 88.9% | MCF7 breast 66.5% | HCT-116 colon 60.5%
active: HCC-2998 colon -34.8%

COc1ccc(/C=C\c2cc(OC)c(OC)c(OC)c2)cc1NC(=O)/C=C/c1cc(OC)c(OC)c(OC)c1
inactive: T-47D breast 30% | BT-549 breast 44% | SW-620 colon 47.6% | MCF7 breast 25.2% | HCT-116 colon 44.6% | HCC-2998 colon 91.2%
active: NCI/ADR-RES ovarian 8.42% | MDA-MB-435 melanoma -53.2%

COc1cc2ncnc(Nc3ccc(F)c(Cl)c3)c2cc1OCC(=O)N1CCN(C)CC1
inactive: NCI/ADR-RES ovarian 86.7% | T-47D breast 70% | BT-549 breast 89.6% | MDA-MB-435 melanoma 102% | SW-620 colon 105% | MCF7 breast 80.4% | HCT-116 colon 91.3% | HCC-2998 colon 102%

COC(=O)[C@@H](C)C[C@H](Cc1ccccc1)NC(=O)c1cccc([C@@H](C[C@H](C(C)C)N(C)C(=O)[C@@H](NC(=O)[C@H]2CCCCN2C)C(C)C)OC(C)=O)n1
inactive: NCI/ADR-RES ovarian 14.6% | T-47D breast 47.1% | SW-620 colon 22% | MCF7 breast 21.3%
active: BT-549 breast -12.5% | MDA-MB-435 melanoma -32.2% | HCT-116 colon 2.54% | HCC-2998 colon 2.68%

Nc1ncnc2n[nH]nc12
inactive: NCI/ADR-RES ovarian 67.7% | BT-549 breast 89.8% | MDA-MB-435 melanoma 75.1% | SW-620 colon 61.5% | MCF7 breast 63.2% | HCT-116 colon 65.1% | HCC-2998 colon 68.7%
active: T-47D breast 4.78%

CCCCN1CCCC[C@@H]1C(=O)N[C@H](C(=O)N(C)[C@H](CCc1nc(C(=O)N[C@@H](Cc2ccccc2)C[C@H](C)C(=O)OC)cs1)C(C)C)[C@@H](C)CC
inactive: NCI/ADR-RES ovarian 65.7% | T-47D breast 44.2% | BT-549 breast 36.4% | SW-620 colon 63.7% | MCF7 breast 18.5% | HCT-116 colon 31.6% | HCC-2998 colon 61.7%
active: MDA-MB-435 melanoma -30%

Nc1nnnc2nc[nH]c12
inactive: BT-549 breast 43.8% | SW-620 colon 11% | MCF7 breast 15.3% | HCC-2998 colon 17.1%
active: NCI/ADR-RES ovarian 0.552% | T-47D breast -26.6% | MDA-MB-435 melanoma -11.8% | HCT-116 colon -11.8%

COc1cc(/C=C\c2cc(OC)c(OC)c(OC)c2)cc(NS(=O)(=O)c2cccc(Cl)c2)c1OC
active: NCI/ADR-RES ovarian 7.73% | MDA-MB-435 melanoma -20.2% | MCF7 breast 7.6% | HCT-116 colon 2.62%
inactive: T-47D breast 93.1% | BT-549 breast 24.1% | SW-620 colon 25.4% | HCC-2998 colon 13.9%

COc1ccc2c(c1)c(-c1nc(-c3c[nH]c4ncccc34)cs1)cn2CCCCN1CCCCC1
active: NCI/ADR-RES ovarian 1.16% | T-47D breast -55.5% | MDA-MB-435 melanoma -92.7% | SW-620 colon -71.9% | MCF7 breast -74.9% | HCT-116 colon -98.9% | HCC-2998 colon -9.73%
inactive: BT-549 breast 69.2%

O=C1C2CC=CCC2C(=O)N1SC(Cl)(Cl)Cl (stereo unspecified)
inactive: NCI/ADR-RES ovarian 104% | T-47D breast 46.3% | BT-549 breast 125% | MDA-MB-435 melanoma 126% | MCF7 breast 83.3% | HCT-116 colon 66.5% | HCC-2998 colon 105%
active: SW-620 colon 8.03%

[Au+].[N-]=C=O.c1ccc(CN2[CH-]N(Cc3ccccc3)C(c3ccccc3)=C2c2ccccc2)cc1
inactive: NCI/ADR-RES ovarian 109% | T-47D breast 52.4% | BT-549 breast 89.8% | MDA-MB-435 melanoma 101% | SW-620 colon 89.6% | MCF7 breast 46.1% | HCT-116 colon 67.6% | HCC-2998 colon 79.9%

CNC12C3C4C1C1C2C3C41C(=O)N[C@H](C(=O)N(C)[C@H](C[C@@H](OC(C)=O)c1nc(C(=O)N[C@@H](Cc2ccccc2)C[C@H](C)C(=O)OC)cs1)C(C)C)C1CC1 (stereo partly specified)
active: BT-549 breast -34.7% | MDA-MB-435 melanoma -18.5% | HCT-116 colon 2.93% | HCC-2998 colon -60.8%
inactive: NCI/ADR-RES ovarian 62% | T-47D breast 50.9% | SW-620 colon 53.1% | MCF7 breast 15.7%

Nc1ccc(OCCNS(=O)(=O)c2cccc(S(=O)(=O)F)c2)c(Cl)c1
inactive: NCI/ADR-RES ovarian 101% | T-47D breast 102% | BT-549 breast 95.9% | MDA-MB-435 melanoma 98.2% | SW-620 colon 106% | MCF7 breast 85.3% | HCT-116 colon 95.2% | HCC-2998 colon 101%

Cn1cccc1C1CC(=O)N(CCC[Se]C#N)C1=O (stereo unspecified)
active: NCI/ADR-RES ovarian -0.356% | BT-549 breast -93.5% | MDA-MB-435 melanoma -6.27% | MCF7 breast 9.04% | HCT-116 colon 2.78%
inactive: T-47D breast 71.7% | SW-620 colon 56.7% | HCC-2998 colon 83.1% | KM12 colon 12.3%

CN1CCC(c2c[nH]c3ccccc23)C1 (stereo unspecified)
inactive: NCI/ADR-RES ovarian 94.5% | T-47D breast 97% | BT-549 breast 110% | MDA-MB-435 melanoma 97.9% | SW-620 colon 104% | MCF7 breast 94.8% | HCT-116 colon 94.2% | HCC-2998 colon 94.1%

CC[C@H](NC(=O)[C@H]1CCCCN1C)C(=O)N(C)[C@H](C[C@@H](OC(C)=O)c1nc(C(=O)N[C@@H](Cc2ccccc2)C[C@H](C)C(=O)O)cs1)C(C)C
inactive: T-47D breast 51.3% | SW-620 colon 22.4% | MCF7 breast 16.9%
active: NCI/ADR-RES ovarian 9.47% | BT-549 breast -15.6% | MDA-MB-435 melanoma -36.5% | HCT-116 colon 0.18% | HCC-2998 colon 8.05% | KM12 colon 7.87%

COc1ccc(S(=O)(=O)Nc2c(/C=C\c3cc(OC)c(OC)c(OC)c3)ccc(OC)c2O)cc1OC
active: NCI/ADR-RES ovarian 2.42% | MDA-MB-435 melanoma -52%
inactive: T-47D breast 100% | BT-549 breast 20.7% | SW-620 colon 22.6% | MCF7 breast 15.7% | HCT-116 colon 12.6% | HCC-2998 colon 22.6%

CCC(O)(CN)c1ccccc1 (stereo unspecified)
inactive: NCI/ADR-RES ovarian 105% | T-47D breast 99.6% | BT-549 breast 104% | MDA-MB-435 melanoma 105% | SW-620 colon 100% | MCF7 breast 102% | HCT-116 colon 99.8% | HCC-2998 colon 106%

COC(C(=O)[C@@H](O)[C@@H](C)O)[C@@H]1Cc2cc3cc(O[C@H]4C[C@@H](O[C@H]5C[C@@H](O)[C@H](O)C(C)O5)[C@H](O)C(C)O4)c(C)c(O)c3c(O)c2C(=O)[C@H]1O[C@H]1C[C@@H](O[C@H]2C[C@@H](O[C@H]3C[C@@H](O)[C@@H](O)C(C)O3)[C@@H](O)C(C)O2)[C@H](O)C(C)O1 (stereo partly specified)
active: T-47D breast -1.75% | BT-549 breast -27.2% | MDA-MB-435 melanoma -37.2% | MCF7 breast 0.0061% | HCT-116 colon 2.29% | HCC-2998 colon -5.17%
inactive: NCI/ADR-RES ovarian 85.5% | SW-620 colon 22.2%

Oc1ccc2c3c1OC1[C@@H](O)CC[C@@]4(O)[C@@H](C2)N(CC2CCC2)CC[C@]314 (stereo partly specified)
inactive: NCI/ADR-RES ovarian 102% | T-47D breast 100% | BT-549 breast 106% | MDA-MB-435 melanoma 101% | SW-620 colon 104% | MCF7 breast 92.5% | HCT-116 colon 99.2%
